Compound activity as filed in PubChem BioAssay.
Shown are actives, neighbours in structure and some others; about 5.9% of the full set was active somewhere.
HepG2 viability = counter-screen for TGF-b inhibitors: cytotoxicity in HepG2 cells. HepG2 CAGA-GFP viability, ATP luminescence, 18 h. Potency, µM (titrated, usually from 46.1 µM), without a hit: top-dose activity change, negative = cytotoxicity, hits mostly cytotoxic. 410,000 compounds, 0.76% hits. AID 588856
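HepG2 CAGA-GFP cells (1000/well, DMEM with 1% FBS) received compound, then TGF-beta at 500 pg/mL final, and were incubated 18 hours at 37 degrees C. Viability was read by CellTiter-Glo luminescence. Media-only wells were set as complete cell-killing and DMSO as no toxicity.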
TGFb inhibitor = blocks TGF-b signaling. HepG2 CAGA-GFP TGF-b/SMAD3 reporter, GFP fluorescence, 18 h; TGF-beta stimulated, 500 pg/mL final. Potency, µM (series often up to 46.1 µM), for inactives: top-dose activity, negative = inhibition, actives largely listed as inhibitors. 410,000 compounds, 1.2% hits; further: on the % scale 0 is the no-effect control and ±100 the full control effect; nearly all actives have a fitted effect of over 65% in size
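GFP signal (ex488/em500-530) from TGF-beta-stimulated HEPG2 CAGA-GFP cells, 500 pg/mL final, 18 h at 37 degrees C in DMEM plus 1% FBS, normalized to unstimulated and DMSO-stimulated controls.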
ATXN2 expr inh = reduces ATXN2 reporter expression in HEK-293 cells. Potency, µM (titrated, usually from 57 µM), inactives show at the highest dose activity change, negative = inhibition, hits mostly inhibitors. HEK-293 ATXN2-luciferase reporter, luminescence, 24 h. AID 1745845. 360,000 compounds, 0.72% hits; further: on the % scale 0 is the no-effect control and ±100 the full control effect; nearly all actives have a fitted effect of over 55% in size
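qHTS (up to 57 uM final) was run with 24 h compound exposure of reporter cells at 37 °C. Each well was multiplexed: SteadyGlo luminescence measured ATXN2-luciferase expression after a fluorogenic Gly-Phe-AFC viability readout (25 uM final).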
KB-V1 MDR tox = kills drug-selected multidrug resistant KB-V1 cells; Potency, µM (highest dose often 46.1 µM), most hits filed as cytotoxic; KB-V1 MDR cells viability, CellTiter-Glo, 72 h; 400,000 compounds, 3.4% hits; further: on the % scale 0 is the no-effect control and ±100 the full control effect; nearly all actives have a fitted effect of over 60% in size
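Cytotoxicity via CellTiter-Glo luminescence after 72 h compound exposure at 37 degrees C. Cells: drug-selected KB-V1 line, DMEM phenol-red free plus 10% FBS. Compounds tested at multiple concentrations; normalized data fitted to concentration-effect curves.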
KB-3-1 tox = kills parental KB-3-1 adenocarcinoma cells. KB-3-1 viability, CellTiter-Glo ATP luminescence, 72 h. Potency, µM (doses to about 46.1 µM), most hits filed as cytotoxic. 400,000 compounds, 1.4% hits; further: on the % scale 0 is the no-effect control and ±100 the full control effect; nearly all actives have a fitted effect of over 60% in size
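KB-3-1 parental drug-naive adenocarcinoma cells in DMEM/10% FBS, incubated 72 h at 37 C with pin-transferred compounds across a concentration series. Viability by CellTiter-Glo luminescence; concentration-response curves fitted after normalization.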
S2 tox = reduces viability in counter-screen for ATXN expression inhibitors; Potency, µM (titrated, usually from 56.7 µM), usual class: cytotoxic; S2 cells (HEK-293 line with an ATXN2-luciferase reporter) viability, CellTiter-Fluor protease fluorescence, 24 h; 400,000 compounds, 0.49% hits; further: nearly all actives have a fitted effect of over 40% in size
Starred values were filed as active, the others as inactive. The call rests on the fitted dose curve; in most records, active means well fitted curve in the direction sought with a large enough effect; inconclusive means small, poorly fitted or top-dose-only effect, or another doubt; inactive means no such curve, though single readings can be large; an effect the other way counts as inactive or inconclusive. Potency means the concentration at half of the fitted maximal effect.

What do the screens show for `COc1cc(C2Nc3ccccc3C(=O)N2Cc2ccco2)ccc1O` (stereo not given)?
HepG2 viability: 25.6%; TGFb inhibitor: 8.9%; KB-V1 MDR tox: inactive; KB-3-1 tox: inactive

What do the screens show for `CNC(=O)c1ccc(NC(=O)COc2ccc(-c3nn(C)c(=O)c4ccccc34)cc2)cc1`?
HepG2 viability: -0.2%; TGFb inhibitor: 1.7%; ATXN2 expr inh: 1.3%; KB-V1 MDR tox: inactive; KB-3-1 tox: inactive; S2 tox: inactive

What do the screens show for `CNCc1c(OCc2ccccc2)ccc2ccccc12`?
HepG2 viability: -44.5%; TGFb inhibitor: -27.4%; ATXN2 expr inh: -28.9%; KB-V1 MDR tox: inactive; KB-3-1 tox: inactive; S2 tox: inactive

Results for C=CCc1ccc(OCC(O)CN2CCN(c3ccccc3OC)CC2)c(OC)c1 (stereo not given) ?
HepG2 viability: -30.0%; TGFb inhibitor: inconclusive; ATXN2 expr inh: -21.2%; KB-V1 MDR tox: inactive; KB-3-1 tox: inactive; S2 tox: inactive

What do the screens show for `CCCCOC(=O)c1cc(=O)[nH]c2ccc(C)cc12`?
HepG2 viability: 0.6%; TGFb inhibitor: -2.3%; ATXN2 expr inh: 0.9%; KB-V1 MDR tox: 18.4µM*; KB-3-1 tox: 14.6µM*; S2 tox: inactive

What do the screens show for `CCNC(=O)COC(=O)c1cc(=O)[nH]c2ccccc12`?
HepG2 viability: -14.2%; TGFb inhibitor: 0.7%; ATXN2 expr inh: 2.3%; KB-V1 MDR tox: inactive; KB-3-1 tox: inactive; S2 tox: inactive

How did COc1cc(Nc2ncc3c(n2)CCN(Cc2cc(F)cc(F)c2)C3)cc(OC)c1 do in these assays?
HepG2 viability: -36.7%; TGFb inhibitor: -27.4%; ATXN2 expr inh: inconclusive; KB-V1 MDR tox: 8.2µM*; KB-3-1 tox: inconclusive; S2 tox: inconclusive

How did CCC(=O)NCc1nc2ccccc2n1Cc1ccccc1F do in these assays?
HepG2 viability: 10.0%; TGFb inhibitor: -17.0%; ATXN2 expr inh: 1.3%; KB-V1 MDR tox: 23.1µM*; KB-3-1 tox: inactive; S2 tox: inactive

What do the screens show for `Fc1ccc(N2C(=S)SC(=Nc3ccccc3)C2=Nc2ccccc2)cc1`?
HepG2 viability: -10.7%; TGFb inhibitor: 3.1%; ATXN2 expr inh: 18.5%; KB-V1 MDR tox: inactive; KB-3-1 tox: inactive; S2 tox: inactive

How did Cc1cccc(C(=O)Nc2ccccc2C(=O)OCc2c(C)noc2C)c1 do in these assays?
HepG2 viability: 4.3%; TGFb inhibitor: 5.0%; ATXN2 expr inh: -11.1%; KB-V1 MDR tox: 3.26µM*; KB-3-1 tox: inactive; S2 tox: inactive

Results for COc1ccc(CNC(=O)c2cnn(-c3nccc(-c4ccco4)n3)c2C)cc1OC ?
S2 tox: inactive

Results for O=C1c2oc3ccccc3c(=O)c2C(c2cccc(O)c2)N1Cc1ccc(F)cc1 (stereo not given) ?
HepG2 viability: 0.2%; TGFb inhibitor: inconclusive; ATXN2 expr inh: -26.4%; KB-V1 MDR tox: inactive; KB-3-1 tox: inactive; S2 tox: inactive

Results for Cc1ccsc1/C=C1/SC(=O)N(CC(=O)N2CCOCC2)C1=O ?
HepG2 viability: 14.8%; TGFb inhibitor: 31.1%; ATXN2 expr inh: 13.2%; KB-V1 MDR tox: inactive; KB-3-1 tox: inactive; S2 tox: inactive

What do the screens show for `CCOC(=O)/C=c1\s/c(=C\c2c(OC)ccc3ccccc23)c(=O)n1CC(=O)NCC1CCCO1` (stereo not given)?
HepG2 viability: -5.2%; TGFb inhibitor: 74.7%; ATXN2 expr inh: -7.0%; KB-V1 MDR tox: 2.31µM*; KB-3-1 tox: 4.61µM*; S2 tox: inactive

How did CO[C@H]1/C=C\O[C@@]2(C)Oc3c(C)c(O)c4c(O)c(c(C=NN5CCN(C6CCCC6)CC5)c(O)c4c3C2=O)NC(=O)C(C)=CC=C[C@H](C)[C@H](O)[C@@H](C)[C@@H](O)[C@@H](C)[C@H](OC(C)=O)[C@H]1C do in these assays?
HepG2 viability: -41.0%; TGFb inhibitor: 11.2µM*; ATXN2 expr inh: 5.44µM*; KB-V1 MDR tox: inactive; KB-3-1 tox: inactive

What do the screens show for `C=C1C=C(C)n2ncc(C(=O)Nc3ccc(F)cc3F)c2N1`?
HepG2 viability: 4.9%; TGFb inhibitor: 11.6%; KB-V1 MDR tox: inactive; KB-3-1 tox: inactive

What do the screens show for `COc1ccc(S(=O)(=O)Nc2cccc(SC)c2)cc1OC`?
HepG2 viability: 0.4%; TGFb inhibitor: 0.1%; ATXN2 expr inh: 2.8%; KB-V1 MDR tox: 7.31µM*; KB-3-1 tox: 23.1µM*; S2 tox: inactive

How did O=C(Nc1ccccc1N1CCN(C(=O)c2ccc(Cl)cc2)CC1)c1ccc([N+](=O)[O-])o1 do in these assays?
HepG2 viability: -13.9%; TGFb inhibitor: inconclusive; ATXN2 expr inh: inconclusive; KB-V1 MDR tox: inconclusive; KB-3-1 tox: 20.6µM*; S2 tox: inconclusive

How did CCCn1c(NC(=O)c2ccc(C)cc2)nc2ccccc21 do in these assays?
HepG2 viability: -15.7%; TGFb inhibitor: 0.0%; ATXN2 expr inh: 11.4%; KB-V1 MDR tox: inconclusive; KB-3-1 tox: inconclusive; S2 tox: inactive

What do the screens show for `CCCc1c(-c2cccc(Cl)c2)ncn1Cc1ccccc1OC`?
ATXN2 expr inh: -35.4%; KB-V1 MDR tox: 16.4µM*; KB-3-1 tox: inconclusive; S2 tox: inconclusive

Results for COCCN1C(=O)N[C@@H](c2cccc(C(F)(F)F)c2)[C@H](C(C)=O)[C@H]1C ?
HepG2 viability: 17.8µM*; TGFb inhibitor: inconclusive; ATXN2 expr inh: 7.5%; KB-V1 MDR tox: inactive; KB-3-1 tox: inactive; S2 tox: inactive

How did O=C(OCc1ccccc1F)c1cc([N+](=O)[O-])ccc1N1CCOCC1 do in these assays?
HepG2 viability: -4.9%; TGFb inhibitor: -6.4%; ATXN2 expr inh: 0.1%; KB-V1 MDR tox: 18.4µM*; KB-3-1 tox: inactive; S2 tox: inconclusive

Results for CCN(CC)c1ccc(/C=C/c2sc3ccccc3[n+]2CCCCI)cc1 ?
HepG2 viability: -53.7%; TGFb inhibitor: 12.6µM*; KB-V1 MDR tox: inconclusive; KB-3-1 tox: inconclusive

How did CSc1ccccc1NC(=O)C1(C)CCN1C(=O)Cc1ccccc1Cl (stereo not given) do in these assays?
HepG2 viability: -1.8%; TGFb inhibitor: 30.8%; ATXN2 expr inh: -8.0%; KB-V1 MDR tox: inactive; KB-3-1 tox: inactive; S2 tox: inconclusive
